Measured values from PubChem BioAssay AID493231 (Broad Institute, 2011).
Measured potencies and affinities stand elsewhere. Calls of active or inactive are those of the source. How the calls were made is not given here.

molecular target: Acyl-homoserine lactone acylase PvdQ (Pseudomonas aeruginosa (strain ATCC 15692 / DSM 22644 / CIP 104116 / JCM 14847 / LMG 12228 / 1C / PRS 101 / PAO1)) (UniProt Q9I194); assay: P. aeruginosa PvdQ acylase inhibitors, dose response, biochemical, fluorescence, plate reader and imaging, cherry-picks (AID 493231); conditions: purified PvdQ acylase, fluorogenic substrate; series mostly up to 10 µM;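 further: more negative values mean stronger inhibition of the acylase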
Sequence (Q9I194 whole entry, looked up): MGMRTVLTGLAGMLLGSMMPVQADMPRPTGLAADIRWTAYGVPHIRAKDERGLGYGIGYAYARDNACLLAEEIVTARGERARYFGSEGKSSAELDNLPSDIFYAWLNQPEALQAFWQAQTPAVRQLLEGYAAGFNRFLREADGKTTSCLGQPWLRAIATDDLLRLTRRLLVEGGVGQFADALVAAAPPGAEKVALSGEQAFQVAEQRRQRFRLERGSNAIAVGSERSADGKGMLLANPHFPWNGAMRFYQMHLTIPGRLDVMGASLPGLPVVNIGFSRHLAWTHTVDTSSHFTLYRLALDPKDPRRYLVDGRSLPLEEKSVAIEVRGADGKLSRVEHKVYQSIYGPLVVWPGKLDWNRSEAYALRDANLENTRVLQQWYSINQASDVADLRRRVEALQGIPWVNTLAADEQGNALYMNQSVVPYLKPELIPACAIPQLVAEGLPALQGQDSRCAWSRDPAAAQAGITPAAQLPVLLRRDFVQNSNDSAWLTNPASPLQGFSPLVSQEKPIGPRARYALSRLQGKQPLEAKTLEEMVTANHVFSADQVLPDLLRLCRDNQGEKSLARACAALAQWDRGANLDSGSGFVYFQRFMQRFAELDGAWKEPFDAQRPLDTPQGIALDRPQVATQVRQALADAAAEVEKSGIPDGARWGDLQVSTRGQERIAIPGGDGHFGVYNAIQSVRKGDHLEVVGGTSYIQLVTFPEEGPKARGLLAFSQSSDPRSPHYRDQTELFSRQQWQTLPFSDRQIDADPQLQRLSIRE

| SMILES | outcome |
| --- | --- |
| COc1ccccc1N(CC(O)Cn1ccnc1C)S(=O)(=O)c1ccccc1 (stereo not given) | inactive |
| N#C/C(C(=S)Nc1ccccc1)=C1/NN=C(N2CCOCC2)N1c1ccccc1 | inactive |
| COc1ccc(OCCCC(=O)Nc2cccc(SC)c2)cc1 | inactive |
| O=C1CCCN=C(Nc2ccc(F)c(Cl)c2)S1 | inactive |
| CC(=O)c1ccc2c3c(cc(C)c2c1)CCCC3 | inactive |
| O=C1OC(Nc2ccc3c(c2)OCO3)c2ccccc21 (stereo not given) | inactive |
| Cc1cccc(NCc2ccccc2O)n1 | inactive |
| Cn1c(=O)c2c(ncn2CC(=O)OCC(=O)NCc2ccc(Cl)cc2)n(C)c1=O | inactive |
| Cc1ccc2[nH]c(=O)c(CC=C(Cl)Cl)c(C)c2c1 | inactive |
| CC1(OC(=O)CCc2ccccc2)C(=O)C=C2C=C(c3ccc(C#N)cc3)N(Cc3ccccc3)C=C2C1=O (stereo not given) | inactive |
| CN(C)CCCN(Cc1cc2cc3c(cc2[nH]c1=O)OCO3)C(=S)Nc1cccc(Cl)c1 | inactive |
| O=C(COC(=O)/C=C/c1cccc(Br)c1)NC1CCCCCC1 | inactive |
| O=C(CN1C(=O)C2C3C=CC(C4CC34)C2C1=O)Oc1ccccc1 (stereo not given) | inactive |
| N#C/C(=C\c1ccco1)c1nc2ccccc2s1 | inactive |
| CN(c1ccc(C(=O)NC2CC3CCC2C3)cc1)S(C)(=O)=O (stereo not given) | inactive |
| O=C(NCCCn1ccnc1)c1nn2c(C(F)(F)F)cc(-c3ccccc3)nc2c1Cl | inactive |
| CCCCNc1c(C(=O)OCC)c(=O)[nH]c2ccccc12 | inactive |
| COc1ccc(-c2cc3cccc(OC)c3oc2=O)cc1 | inactive |

| SMILES | outcome |
| --- | --- |
| CCOC(=O)c1ccc(N2Cc3ccccc3C2=NC(=O)c2ccncc2)cc1 | inactive |
| Cn1c(=O)c2[nH]c(-c3ccccc3)c(O)c2n(C)c1=O | inactive |
| COc1ccc(NC(=O)C2CCCN(C(=O)NC3CCCCC3)C2)cc1OC (stereo not given) | inactive |
| CN1C=CC=C/C1=C1\SC(=S)N(Cc2ccccc2)C1=O | inactive |
| COc1ccc(-c2cc3ccccc3cn2)cc1 | inactive |
| COc1ccc(CN2CCCC(C(=O)c3cccc(OC(C)C)c3)C2)cc1Cn1cccn1 (stereo not given) | inactive |
| C=CCNC(=S)NNC(=O)C(CC(C)C)CC(C)O (stereo not given) | inactive |
| Cc1nc(N2CCNCC2)c2c3c(sc2n1)CCCC3 | inactive |
| COc1cccc(Nc2nc(Nc3ccc(Cl)c(C(=O)O)c3)nc(C)c2[N+](=O)[O-])c1 | inactive |
| O=C(N/N=C/c1cccnc1)C1CC1(c1ccccc1)c1ccccc1 (stereo not given) | inactive |
| Cc1cc(=O)n2nc(N3CCCC(C(=O)N4CCOCC4)C3)sc2n1 (stereo not given) | inactive |
| C=CCC1S/C(=N/N=C/c2cccs2)NC1=O (stereo not given) | inactive |
| O=C(Nc1cccc(Br)c1)c1ccc2c(c1)SC1=NS(=O)(=O)CCN12 | inactive |
| Clc1ccc2nc(-c3ccc4c(c3)OCO4)cn2c1 | inactive |
| CN(C)CCN(C(=O)C1=COCCO1)c1nc2ccc(Cl)cc2s1 | inactive |
| Cc1cc(C(=O)OCC(=O)Nc2cc(C)on2)c2ccccc2n1 | inactive |
| COC(=O)c1ccccc1NC(=O)CN1CCC(NC(=O)c2ccc(C)cc2)CC1 | inactive |
